PTAP TSG101 blk = qHTS Assay for Iinhibitors of HIV-1 Budding by Blocking the Interaction of PTAP/TSG101. Potency, µM (titrated, usually from 115 µM), without a hit: top-dose activity change, negative = inhibition, actives largely listed as inhibitors. 340,000 tested, under 10 active. Tumor susceptibility gene 101 protein (Homo sapiens), Q99816. Fluorescence polarization, FITC-PTAP peptide / Tsg101 binding; active means well fitted inhibition curve with a large enough effect in the main read-out, with a control signal flat, not every such curve was filed as active; inconclusive means small, poorly fitted or top-dose-only effect, or effect the other way, or a change in a side signal; inactive means no such curve, though single readings can be large or run the other way; further: potency means the concentration at half of the fitted maximal effect; % of control where 0% means no effect
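Fluorescence polarization binding of Tsg101 binding domain (10 uM final) to FITC-labeled PTAP peptide (50 nM final) in HEPES pH 7.5 buffer with NaCl, Tween 20, EDTA, TCEP. Compounds added before peptide; binding 20 min at RT.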
KCNH2 3.1 block = qHTS for Inhibitors of KCHN2 3.1: Mutant qHTS; Potassium voltage-gated channel subfamily H member 2, brain isoform KCNH2 3.1 (human); AID 720553, 2013; U2OS KCNH2 3.1, thallium flux FluxOr; stronger effect = lower value; activity change, % (tested at about 1.8 µM); actives 0.95% (n = 340,000);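 active means maximum activity change below -70%; inconclusive means maximum activity change from -70% to -50%; inactive means maximum activity change above -50%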;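 further: thallium influx rate constant from kinetic fluorescence after stimulation buffer; on the % scale 0 is the no-effect control and ±100 the full control effect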
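We transduce U2OS cells with the mutant 3.1 virus, culture them overnight, load FluxOr with Red40 quencher for 45 min, then add stimulation buffer and read kinetically for 2 min to derive a normalized rate constant.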
TRPML1 agonist = qHTS for Agonists of the Human Mucolipin Transient Receptor Potential 1 (TRPML1) | actives 0.12% (n = 410,000) | TRPML1-expressing cells, Ca2+ dye fluorescence, FDSS | activation, % (concentration not given with the values); in the data active means activation above about 50%; inconclusive means mostly about 30% to 49%; further: 0% is about no effect
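Tetracycline-induced TRPML1-DL cells are seeded and incubated overnight before loading with a no-wash Ca2+ dye and quencher. Agonist activity is taken from the 110 s fluorescence read following compound pin-transfer on an FDSS, before EC80 54-4 challenge.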
TRPML1 blocker = qHTS for Inhibitors of the Human Mucolipin Transient Receptor Potential 1 (TRPML1); activity change, negative = inhibition, % (concentration not given with the values); TRPML1-inducible cells, Ca2+ dye fluorescence, FDSS; stronger effect = lower value; inhibition of EC80 agonist-evoked calcium signal; actives 0.02% (n = 390,000); AID 624415, 2012; Mucolipin-1 (Homo sapiens), Q9GZU1; in the data active means activity change below about -50%; inconclusive means between about -30% and that limit;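 further: stimulus is agonist 54-4 at its EC80 concentration; on the % scale 0 is the no-effect control and ±100 the full control effect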
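TRPML1-DL cells, Tet-induced overnight (~16 h, 37 °C) at 1,500 cells/well, were loaded with Ca8 no-wash dye plus quencher for 45-90 min at room temperature. Compounds were pinned during FDSS kinetic reading; agonist 54-4 at EC80 (4 uM final) then added.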
hERG WT inh = qHTS for Inhibitors of KCHN2 3.1: Wildtype qHTS; Voltage-gated inwardly rectifying potassium channel KCNH2 (Homo sapiens), Q12809; U2OS, BacMam KCNH2, thallium flux FluxOr; stronger effect = lower value; activity change, % at 1.84 µM; actives 0.37% (n = 340,000); AID 720551, 2013;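 active means maximum activity change below -70%; inconclusive means maximum activity change between -70% and -50%; inactive means maximum activity change above -50%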; further: on the % scale 0 is the no-effect control and ±100 the full control effect
Target sequence (Q12809 whole entry, looked up): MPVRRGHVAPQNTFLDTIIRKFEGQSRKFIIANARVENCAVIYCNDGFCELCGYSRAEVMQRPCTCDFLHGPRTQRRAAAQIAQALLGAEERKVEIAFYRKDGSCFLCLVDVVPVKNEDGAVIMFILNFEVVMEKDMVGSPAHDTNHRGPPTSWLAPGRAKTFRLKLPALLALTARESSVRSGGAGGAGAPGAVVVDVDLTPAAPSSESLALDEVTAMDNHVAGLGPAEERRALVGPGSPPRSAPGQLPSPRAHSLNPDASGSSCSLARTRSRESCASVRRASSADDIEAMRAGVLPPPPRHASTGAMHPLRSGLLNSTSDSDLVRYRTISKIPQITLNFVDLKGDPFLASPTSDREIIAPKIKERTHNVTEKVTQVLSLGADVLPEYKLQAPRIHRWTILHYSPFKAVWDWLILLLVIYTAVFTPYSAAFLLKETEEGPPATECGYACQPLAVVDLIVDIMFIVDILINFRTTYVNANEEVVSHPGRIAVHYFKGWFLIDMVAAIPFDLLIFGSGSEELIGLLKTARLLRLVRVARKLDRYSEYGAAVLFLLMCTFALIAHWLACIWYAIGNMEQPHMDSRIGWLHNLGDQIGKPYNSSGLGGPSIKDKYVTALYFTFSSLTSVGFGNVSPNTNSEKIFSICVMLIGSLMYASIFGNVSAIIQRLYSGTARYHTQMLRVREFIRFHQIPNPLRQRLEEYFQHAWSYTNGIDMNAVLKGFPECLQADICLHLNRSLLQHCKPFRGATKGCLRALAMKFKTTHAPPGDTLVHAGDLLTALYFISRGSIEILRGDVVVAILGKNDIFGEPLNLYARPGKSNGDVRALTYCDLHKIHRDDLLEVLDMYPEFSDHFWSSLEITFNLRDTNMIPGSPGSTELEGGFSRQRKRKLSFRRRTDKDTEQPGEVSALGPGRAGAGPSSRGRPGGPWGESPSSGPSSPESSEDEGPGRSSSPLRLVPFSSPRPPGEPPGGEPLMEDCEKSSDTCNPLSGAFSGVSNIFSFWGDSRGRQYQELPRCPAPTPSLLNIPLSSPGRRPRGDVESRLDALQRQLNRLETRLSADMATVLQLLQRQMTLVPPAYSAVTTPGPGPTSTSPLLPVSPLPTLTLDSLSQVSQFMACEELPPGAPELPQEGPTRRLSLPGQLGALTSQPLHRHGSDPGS
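U2OS cells were transduced with wild-type KCNH2 virus (2.03 x 10^8 / mL) for 4 h at room temperature, then cultured overnight at 37 C. Thallium flux was read with FluxOr dye. Rate constants were normalized to DMSO controls.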
Glioma ERSR ind = qHTS for Inducers of the Endoplasmic Reticulum Stress Response (ERSR) in Human Glioma: qHTS; U87-MG GRP78 promoter luciferase reporter, 16 h; Potency, µM, for inactives: at the top dose activation, usual class: activators; actives 0.02% (n = 420,000); AID 602332, 2012; active means well fitted activation curve with a large enough effect; inconclusive means small, poorly fitted or top-dose-only effect; inactive means no such curve, though single readings can be large or run the other way; further: potency means the concentration at half of the fitted maximal effect; series mostly up to about 76 µM; % of control where 0% means no effect; nearly all actives have a fitted effect of over 35% in size
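Stably transfected U87-MG glioma cells carrying a GRP78-based luciferase sensor; 16 h compound incubation. Luminescence end-point read 10 min after Bright-Glo addition at room temperature.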
Starred values were filed as active, the others as inactive; ? = inconclusive; · = no result given. Only some compounds are listed: those with a hit (about 1% of all), similar ones and a draw of the others.

SMILES	PTAP TSG101 blk	KCNH2 3.1 block	TRPML1 agonist	TRPML1 blocker	hERG WT inh	Glioma ERSR ind
c1cncc(CSc2nnc3ccc(-c4ccncc4)nn23)c1	1.2%	24.5	·	·	-79.2*	-2.0%
CCOc1ccccc1N(CC(=O)N1CCOCC1)S(=O)(=O)c1ccc(SC)cc1	-0.3%	-13.1	104.8*	-3.1	-6.0	0.0%
O=C(c1cccc(F)c1)N1CCC[C@@]2(CCN(C(c3ccccc3)c3ccccc3)C2)C1	·	·	·	·	·	12.6µM*
COc1cc(CNc2nc(C)c(-c3ccn(CC4CCCN(C)C4)n3)s2)ccc1F (stereo not drawn)	·	·	·	·	·	-0.9%
COc1ccc(N2CCN(CCC(N)=O)CC2)cc1	-3.3%	-0.2	-0.3	9.3	0.7	0.3%
CCN1CCN(c2ccc(S(=O)(=O)N3CCOCC3)cc2NC(=O)c2cccc([N+](=O)[O-])c2)CC1	-1.6%	-9.4	-0.4	71.2	11.3	-0.7%
OCCCn1c(CCNc2nc(-c3ccc(F)cc3)cs2)nc2cc(C(F)(F)F)ccc21	-0.5%	-123.4*	0.2	-17.7	16.9	-5.6%
O=C(NNC(=O)C1[C@H]2CCCC[C@@H]12)NC1CCCCC1 (stereo partly drawn)	0.7%	-75.7*	-0.1	5.7	·	-0.1%
Cc1ccc(C(=O)[C@H](C)CN2CCCCC2)cc1	·	·	·	·	·	-3.2%
COc1ccccc1-c1ccnc(-n2ncc(C(=O)NC(C)(C)CO)c2C2CC2)n1	·	·	·	·	·	6.0%
CCOC(=O)c1ccc(S(=O)(=O)N2CCN(C3CC(=O)N(c4ccc(OC)cc4)C3=O)CC2)cc1 (stereo not drawn)	-1.4%	2.9	-0.1	1.7	1.5	-1.6%
CC(COc1ccccc1)N1CCC(CO)(CCc2ccccc2)CC1 (stereo not drawn)	2.2%	-100.7*	-0.1	-1.6	?	-1.8%
COc1cc(CCCN2C(=S)NC[C@@H]2Cc2ccccc2)cc(OC)c1OC	-0.8%	-9.2	-0.7	28.5	1.2	-5.3%
CCN(CC)CCN(C(=O)/C=C/c1cccs1)c1nc2ccc(OC)cc2s1	2.3%	-4.3	3.0	5.4	12.6	-3.4%
OCCN1CCN(Cc2ccc3c(c2)CN(Cc2cc4ccccc4o2)CCO3)CC1	·	·	·	·	·	-4.3%
Cc1cc(CN2CCC(n3nccc3NC(=O)c3ccccc3Cl)CC2)cc(C)c1O	2.6%	-77.0*	0.5	0.8	-1.0	-2.4%
Cc1ncc2c(c1CNC(=O)c1cncs1)CCN(C(=O)c1cc(F)c(F)cc1F)C2	·	·	·	·	·	-3.3%
O=C(CN1CCOCC1)Nc1ccc(OCc2ccccc2)cc1	-4.4%	-17.8	0.2	-3.7	5.2	3.3%
c1coc(-c2ccccc2CN2CCOc3ccc(CN4CCOCC4)cc3C2)c1	·	·	·	·	·	-1.7%
CC(Oc1ccc(Br)cc1)C(=O)N1CCC(C(N)=O)CC1 (stereo not drawn)	-3.5%	-71.0*	0.6	-15.0	-5.4	0.1%
COC(=O)c1[nH]c2ccccc2c1NC(=O)CN1CCN(C/C=C/c2ccccc2)CC1	-2.5%	-96.4*	-0.2	-1.1	-93.9*	-4.1%
Cc1ccc(-n2nnnc2/C=C\Nc2cc(C)on2)cc1	-3.8%	-6.9	-0.1	8.4	-8.8	1.5%
CN(CCO)C(=O)c1cn(C2CCN(Cc3cccc(C(F)(F)F)c3)CC2)nn1	·	·	·	·	·	-4.0%
Cc1ccc2nc(NC(=O)Cn3nc(C)c([N+](=O)[O-])c3C)sc2c1	-0.6%	-94.2*	0.8	-8.3	-7.7	-3.7%
COc1ccc(N2CC(O)(c3ccc(OC(F)F)cc3)[N+]3=C2CCCC3)cc1 (stereo not drawn)	1.4%	-72.5*	1.2	5.9	-85.7*	-3.4%
SMILES	PTAP TSG101 blk	KCNH2 3.1 block	TRPML1 agonist	TRPML1 blocker	hERG WT inh	Glioma ERSR ind
CCc1cc(C(=O)NCC2Cc3cc(-c4ccccc4C(C)=O)ccc3O2)no1 (stereo not drawn)	·	·	·	·	·	-2.1%
COc1ccc(CCNc2ncnc3c2c(-c2ccccc2)cn3-c2ccc(Cl)cc2)cc1OC	·	·	76.8*	-18.1	·	-2.5%
CCOCCCN(C)C1CCN(C(=O)c2oc3ccccc3c2NC(=O)Cc2ccc([N+](=O)[O-])cc2)CC1	-4.3%	-100.1*	-1.0	-4.6	-102.3*	-3.6%
O=C(NCCc1ccccc1)C1CCN(S(=O)(=O)N2CCOCC2)CC1	-3.3%	-2.5	0.4	-17.8	-103.9*	5.2%
O=C(COc1ccc(Cl)cc1)N1CCN(c2ccc([N+](=O)[O-])c(N3CCOCC3)c2)CC1	-2.7%	-81.1*	-1.8	-10.2	14.2	-4.1%
Cc1sc2ncnc(N/N=C/c3cccc(O)c3)c2c1C	-3.5%	9.0	-1.8	-8.7	-11.5	0.0%
CCOC(=O)c1sc2c(c1C)c(=O)n(Cc1ccccc1)c(=O)n2CCN(C)C	-4.8%	-109.4*	0.5	38.8	18.7	6.5%
Cc1ncc(-c2ccc(F)cc2)c(C2CCCN(Cc3cccc(O)c3)C2)n1 (stereo not drawn)	·	·	·	·	·	-9.3%
O=C(COc1ccccc1)Nc1c(C(=O)N2CCN(c3ccc(F)cc3)CC2)oc2ccccc12	·	·	0.8	-16.6	·	1.6%
Cc1ccc(C)c(C(=O)COC(=O)c2cc(S(=O)(=O)N3CCOCC3)ccc2F)c1	·	2.2	1.0	11.9	-77.3*	-0.8%
CCC1(C)CC(=O)c2c(ccc3oc(C(=O)NCc4ccccc4)c(C)c23)O1 (stereo not drawn)	·	·	50.4*	-15.8	·	-0.6%
CN(C)CCCN(C(=O)c1ccc(S(=O)(=O)N(C)C2CCCCC2)cc1)c1nc2ccc(F)cc2s1	-5.9%	6.9	0.8	2.2	38.2	-3.7%
O=C(NCc1ccccc1)C12CN(Cc3ccccc3)CC1C(c1ccc([N+](=O)[O-])cc1)=NO2 (stereo not drawn)	-6.4%	-76.7*	1.2	3.3	6.8	0.4%
CCc1c(C)nc(SCC(=O)CC(=O)OC(C)C)c(C#N)c1C	-4.3%	-12.3	51.3*	2.1	6.5	-4.3%
COc1ccc(N2CCN(C(c3cccc(OC)c3OC)c3nnnn3C3CCCC3)CC2)cc1 (stereo not drawn)	0.6%	-3.2	19.9	-11.3	4.7	-5.3%
CCOC(=O)C1CCN(C(=O)c2ccc(N(C)S(C)(=O)=O)cc2)CC1	-9.9%	-19.4	-0.3	-2.3	-14.4	-3.4%
